# Shown are actives, neighbours in structure and some others; about 5.3% of the full set was active somewhere.
# FMDV antiviral: foot and mouth disease virus antiviral activity; AID 1159524; Potency, µM (highest dose often 57.9 µM), for inactives: at the top dose activity change, negative = inhibition, most hits filed as inhibitors; FMDV antiviral cell-based qHTS; hit rate 1.2% among 410,000; calls by dose curve; tested in HEK293T cells; also: read-out not given here; nearly all actives have a fitted effect of over 45% in size
# VACV mCherry inh: inhibitors of vaccinia virus infection (mCherry reporter signal); Potency, µM (series often up to 36.5 µM), for inactives: top-dose activity change, negative = inhibition, actives largely listed as inhibitors; Vaccinia virus mCherry reporter infection, fluorescence; hit rate 0.63% among 310,000; calls by dose curve; tested in A549 cells; also: nearly all actives have a fitted effect of over 35% in size
# LASV entry inh: blocks Lassa virus binding to or entry into cells; Lassa virus pseudotype entry inhibition, cell reporter; Potency, µM (top dose mostly 37.9 µM), inactives show top-dose activity change, negative = inhibition, actives largely listed as inhibitors; hit rate 1.2% among 300,000; AID 540256; calls by dose curve; tested in HEK293 cells; also: nearly all actives have a fitted effect of over 50% in size
# VACV Venus inh: vaccinia inhibition (Venus reporter); Vaccinia virus Venus reporter expression, fluorescence; Potency, µM (doses to about 36.5 µM), for inactives: top-dose activity change, negative = inhibition, hits mostly inhibitors; hit rate 0.46% among 330,000; calls by dose curve; tested in A549 cells; also: nearly all actives have a fitted effect of over 30% in size
# HCV inhibitor: blocks hepatitis C virus; Potency, µM (series often up to 41.8 µM), inactives show at the highest dose activity change, negative = inhibition, most hits filed as inhibitors; Huh7.5.1 HCVcc-Cre infection, luciferase reporter, 44 h; hit rate 3.4% among 340,000; active = well fitted inhibition curve with a large enough effect; inconclusive = small, poorly fitted or top-dose-only effect, or another doubt; inactive = no such curve, though single readings can be large or run the other way
#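 After 44 h co-culture of compound, cells and HCVcc-Cre (~0.5 moi), substrate is added for 15 min at room temperature and luciferase measured over 15 sec. Cells were seeded at 1,000/well and pre-cultured 4 h.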
# MARV entry inh: blocks Marburg virus binding to or entry into cells; Marburg virus pseudotyped entry inhibition, cell reporter; Potency, µM (titrated, usually from 37.8 µM), inactives show top-dose activity change, negative = inhibition, most hits filed as inhibitors; hit rate 1.8% among 300,000; AID 540276; calls by dose curve; tested in HEK293 cells
# Starred values were filed as active, the others as inactive; i = inactive; ? = inconclusive; . = no result shown; ! = a repeat was not active; [ ] = dose if it differs, or a comment. % is scaled to controls: 0 for no effect and ±100 for the full control effect; potency is read from the fitted curve at half-maximal effect.
SMILES,FMDV antiviral,VACV mCherry inh,LASV entry inh,VACV Venus inh,HCV inhibitor,MARV entry inh
COc1ccc(Cl)cc1-c1nc(-c2ccc(NC(=O)c3ccncc3)cc2)no1,-20%,-7%,-17%,5%,?,-12%
N#Cc1c(N)nc(SCc2ccncc2)c(C#N)c1-c1cccs1,16µM*,?,?,?,0.56µM*,?
CCCCN1C(=O)C(O)(CC(=O)c2ccc(CC)cc2)c2cc(Br)ccc21 (centres undefined),-8%,-10%[7.34 µM],5%[46.1 µM],-1%[7.34 µM],.,?
CCN(CC)c1ccc(/C=N/c2sc3c(c2C#N)C2CCN3CC2)c(O)c1,-3%,-14%,-26%,109%,4.5µM*,14%
NS(=O)(=O)c1ccc(Nc2nc(-c3cccnc3)cs2)cc1,-23%,-28%,3%,-22%,13µM*,?
O=C(O)c1cccc(NC(=O)c2ccc(COc3ccc(Cl)cc3)cc2)c1,41%,.,.,.,7%,.
O=c1[nH]cnc2c1sc1nc(-c3ccccc3)c3c(c12)CCCC3,-8%,i,1%[46.1 µM],-7%,3%,?
CCCCCCC[C@@H](C/C=C/CCC(=O)O)OC,-11%,i,.,0%,-3%,.
COc1ccccc1CNC(=O)COC(=O)c1n[nH]c2ccccc12,?,-22%,?,?,?,-20%
CC(C)CC(N)c1csc(NC(=O)c2cc(C(C)(C)C)nn2Cc2ccccc2)n1 (centres undefined),?,11µM*,.,13µM*,.,.
Cc1cc(-c2ccccc2)nc(N/N=C/c2ccc(N(C)C)cc2)n1,-19%,.,.,.,13µM*,.
COc1cccc(-c2nnc3sc(CN4CCCCC4)cn23)c1,-23%,-4%,-8%[46.1 µM],-28%,.,.
Oc1[nH]c2c(Cl)cc(Cl)cc2c1N=NC(=S)NCC1CCCO1 (centres undefined),25µM*,i,?,-12%,?,?
Cc1cc2ccccn2c1C(=O)c1cccc([N+](=O)[O-])c1,?,-15%,?,-11%,2%,?
O=C(Cc1ccccc1)N/N=C/c1cc(Br)cc(Br)c1O,-1%,?,?,-22%,?,?
O=C1CC(=O)OC(c2ccc([N+](=O)[O-])cc2)O1,10µM*,13µM*,.,13µM*,.,.
O=C(c1cccc(Cl)c1)N1CCN(c2ncnc3c2cnn3-c2ccccc2)CC1,-4%,-13%,?,-10%,-8%,-18%[46.1 µM]
COC(=O)c1cc(CNC(=O)c2cnsn2)cc(NC(=O)c2ccccc2OC)c1,-4%,-22%,.,-10%,.,.
CN(C(=O)c1ccc2c(c1)N(Cc1cccc(Cl)c1)C(=O)c1ccccc1S2(=O)=O)C1CCCCC1,-4%,-3%,10µM*,-2%,.,.
O=C(Nc1nc(-c2ccccc2)cs1)c1ccccc1NS(=O)(=O)c1ccc(F)cc1,?,?,3.7µM*,?,?,?
O=C1/C(=C/c2ccccc2)CCc2ccc(Cl)nc21,35µM*,-20%,?,4%,?,?
O=C(Nc1ccc(Cl)cc1)c1cc2c(cc1O)[nH]c1ccccc12,?,?,?,?,?,7.9µM*
COc1cc(CNC(=O)c2ccc3nc(Cc4ccccc4)oc3c2)cc(OC)c1OC,?,?,?,-19%,.,.
Cc1ccc(N2CCN(S(=O)(=O)c3cccc4ccccc34)CC2)cc1Cl,0%,-4%,?,-8%,.,-38%[46.1 µM]
C[C@@H]1COC(=O)[C@H](Cc2ccc(F)cc2)CC/C=C\C[C@@H](CC(=O)NCCO)C(=O)N1,1%,i,.,-4%,13%,.
SMILES,FMDV antiviral,VACV mCherry inh,LASV entry inh,VACV Venus inh,HCV inhibitor,MARV entry inh
CCCCCn1c(=O)c(C(=O)Nc2cnccn2)c(O)c2ccccc21,-22%,-7%,?,5%,8.9µM*,?
O=c1cc(-c2cc3ccccc3o2)c2cc(O)ccc2o1,-4%,?,-21%[46.1 µM],-23%,?,3%[46.1 µM]
COc1ccccc1CNC(=O)c1c(N)n(CCCN2CCOCC2)c2nc3ccccc3nc12,-8%,13µM*,26%[14.3 µM],?,.,?
CCCn1c(=O)c2sccc2n2c(CCCC(=O)N3CCN(c4cccc(C)c4C)CC3)nnc12,16µM*,-26%,4%[46.1 µM],-22%,.,.
COc1ccc2c(c1)OC(C)CN(CCNC(=O)c1cccc(N3CCNC3=O)c1)C2 (centres undefined),4%,-16%,.,-15%,.,.
CCCc1cc(=O)oc2cc(C)c3c(-c4ccccc4)coc3c12,-27%,-4%,?,-1%,.,?
O=C(Nc1ccc(NC(=O)c2cc3ccccc3o2)cc1)c1ccc2c(c1)OCCO2,?,8%,-18%,-7%,?,?
COc1ccc(Cn2c(SCC(=O)N3CCN(c4ccc(F)cc4)CC3)nc3ccccc32)cc1,0%,-10%,.,-16%,.,-29%[46.1 µM]
COC1=CC2C(=O)C(C1=O)C1c3ccccc3CC21 (centres undefined),.,.,.,.,.,-3%[14.2 µM]
COc1ccc(CC(N)c2csc(Nc3nccc(C(F)(F)F)n3)n2)cc1 (centres undefined),-17%,23%,.,-10%,.,.
COc1ccc(/C(O)=C2\C(=O)C(=O)N(CCN(C)C)[C@H]2c2cccc(OC)c2OC)cc1,.,.,.,.,.,-16%
CCCC[C@]12Cc3cc(C#N)ccc3[C@H](O1)c1c(cc(C)n(Cc3ccccc3)c1=O)O2,.,.,.,.,.,-23%[14.2 µM]
Nc1nc2nc[nH]c2c(=O)[nH]1,-19%,i,.,-15%,5µM*,.
COc1ccc(O)c(CN2CCCC(C(=O)c3ccccc3SC)C2)c1 (centres undefined),?,i,-6%,-5%,11µM*,?
O=C(c1ccccc1)N1CCN(c2ncnc3c2cnn3-c2ccccc2)CC1,?,-12%,2%,?,10µM*,?
CCCCCC(C)N (centres undefined),6%,-15%,.,-5%,.,.
Cc1ccc2c(COC(=O)C3=COCCO3)cc(=O)oc2c1,7%,-3%,?,-8%,1%,?
O=C(CCC(=O)N1CCN(c2ccccc2F)CC1)N1CCN(c2ccc(F)cc2)CC1,22µM*,-13%,?,-18%,?,-2%
CCCCC[C@H]1CCCCC[C@H](O)C[C@@H](O)[C@H](O)/C=C/C(=O)O1,?,-6%,.,-20%,.,.
CCc1ccc(-c2nc(CSCC(=O)NC3CC3)c(C)o2)cc1,-16%,i,?,-19%,?,5µM*
NC(Cc1ccc(F)cc1)c1csc(Nc2ncccn2)n1 (centres undefined),-19%,7.1µM*,.,7.9µM*,.,.
O=C(NNC(=S)Nc1ccc(F)cc1)C1CC1c1ccc(Cl)cc1 (centres undefined),-16%,-21%,0.41µM*,-19%,-13%,0%
Cc1cc(-c2ccccc2)nc(N/N=C/c2ccccc2)n1,7%,?,?,-12%,?,?
Nc1c(-c2nc(-c3ccccc3Cl)no2)nnn1-c1ccccc1F,55%,0%,1%[46.1 µM],-10%,.,.
CCOC(=O)[C@]12Cc3cc4c(cc3[C@H]1N(Cc1ccccc1)C(=O)c1ccccc12)OCO4,-29%,11µM*!,.,?,?,.
CCOc1ccc(CCNC(=O)c2ccccc2OCc2c(C)noc2C)cc1OCC,-20%,-21%,-10%,-16%,7.1µM*,-25%

# High-throughput results (PubChem)
